From PMC7862700, “An all-to-all approach to the identification of sequence-specific readers for epigenetic DNA modifications on cytosine”

Legend:
Experiment in all cases: DAPPL (digital affinity profiling via proximity ligation, sequencing); 10 mM Tris-HCl pH 7.5, 50 mM NaCl, 1 mM DTT, 4% glycerol, room temperature, 30 min; GST-TFs on glutathione beads, 16-mer random dsDNA library, 0.1% formaldehyde crosslink after washing; high values mean tight binding
FLI1 = biological target: T1, FLI1 (Homo sapiens, UniProt Q01543 1-452); conditions: protein: recombinant; tags: N-terminal GST; dsDNA, one strand shown
T1 sequence: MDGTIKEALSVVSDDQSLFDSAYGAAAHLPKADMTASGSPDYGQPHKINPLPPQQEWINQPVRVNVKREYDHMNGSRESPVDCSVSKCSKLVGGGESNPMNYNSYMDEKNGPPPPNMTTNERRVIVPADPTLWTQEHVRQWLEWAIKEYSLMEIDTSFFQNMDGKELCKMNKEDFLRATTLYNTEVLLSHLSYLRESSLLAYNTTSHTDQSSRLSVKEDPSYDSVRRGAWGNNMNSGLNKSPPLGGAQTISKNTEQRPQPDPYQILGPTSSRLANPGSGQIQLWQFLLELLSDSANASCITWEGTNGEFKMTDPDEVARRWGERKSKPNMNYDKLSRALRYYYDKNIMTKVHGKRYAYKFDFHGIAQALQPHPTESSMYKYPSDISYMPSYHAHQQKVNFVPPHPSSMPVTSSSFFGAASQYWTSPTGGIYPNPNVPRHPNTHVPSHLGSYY
How it was run: (§1)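 Each value of binding signal is a hexamer's read frequency for a factor divided by the same hexamer's frequency in the tag-only sample. Barcoded, bead-captured GST fusions of human transcription factors made in yeast were pooled with that sample and incubated with 200 nmole of a random double-stranded 16-mer DNA library in Tris/NaCl/DTT/glycerol buffer at room temperature for 30 min. Washing, 0.1% formaldehyde crosslinking, proximity ligation, PCR and Illumina NextSeq500 sequencing followed.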

ELK1 = biological target: T2, ELK1 (Homo sapiens, UniProt P19419 1-428); conditions: protein: recombinant; tags: N-terminal GST; dsDNA, one strand shown
T2 sequence: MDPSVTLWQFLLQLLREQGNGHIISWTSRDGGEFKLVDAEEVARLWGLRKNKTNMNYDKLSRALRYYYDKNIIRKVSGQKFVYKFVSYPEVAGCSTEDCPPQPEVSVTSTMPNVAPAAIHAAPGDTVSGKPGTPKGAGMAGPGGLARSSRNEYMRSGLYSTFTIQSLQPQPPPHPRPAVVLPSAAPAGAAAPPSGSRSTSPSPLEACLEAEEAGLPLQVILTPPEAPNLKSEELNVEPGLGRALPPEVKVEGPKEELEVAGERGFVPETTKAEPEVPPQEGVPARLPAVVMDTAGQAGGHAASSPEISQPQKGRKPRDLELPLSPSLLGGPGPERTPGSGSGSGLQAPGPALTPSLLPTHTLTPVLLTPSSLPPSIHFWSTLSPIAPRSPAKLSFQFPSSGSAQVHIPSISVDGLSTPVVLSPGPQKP
How it was run: as §1

GABPA = biological target: T3, GABPA (Homo sapiens, UniProt Q06546 1-454); conditions: protein: recombinant; tags: N-terminal GST; dsDNA, one strand shown
T3 sequence: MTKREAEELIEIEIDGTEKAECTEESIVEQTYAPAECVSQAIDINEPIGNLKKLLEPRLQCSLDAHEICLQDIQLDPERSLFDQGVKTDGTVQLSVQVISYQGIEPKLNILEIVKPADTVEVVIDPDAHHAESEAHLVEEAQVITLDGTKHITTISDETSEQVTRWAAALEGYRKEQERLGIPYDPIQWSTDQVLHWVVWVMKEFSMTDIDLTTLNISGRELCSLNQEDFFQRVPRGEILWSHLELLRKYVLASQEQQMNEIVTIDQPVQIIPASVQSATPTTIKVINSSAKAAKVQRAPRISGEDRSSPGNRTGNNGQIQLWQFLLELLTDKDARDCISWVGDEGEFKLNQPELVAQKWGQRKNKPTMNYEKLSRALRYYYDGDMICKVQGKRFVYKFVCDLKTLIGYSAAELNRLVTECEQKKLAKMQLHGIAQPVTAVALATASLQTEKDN
How it was run: as §1

ERG = biological target: T4, ERG (Homo sapiens, UniProt P11308 1-479); conditions: protein: recombinant; tags: N-terminal GST; dsDNA, one strand shown
T4 sequence: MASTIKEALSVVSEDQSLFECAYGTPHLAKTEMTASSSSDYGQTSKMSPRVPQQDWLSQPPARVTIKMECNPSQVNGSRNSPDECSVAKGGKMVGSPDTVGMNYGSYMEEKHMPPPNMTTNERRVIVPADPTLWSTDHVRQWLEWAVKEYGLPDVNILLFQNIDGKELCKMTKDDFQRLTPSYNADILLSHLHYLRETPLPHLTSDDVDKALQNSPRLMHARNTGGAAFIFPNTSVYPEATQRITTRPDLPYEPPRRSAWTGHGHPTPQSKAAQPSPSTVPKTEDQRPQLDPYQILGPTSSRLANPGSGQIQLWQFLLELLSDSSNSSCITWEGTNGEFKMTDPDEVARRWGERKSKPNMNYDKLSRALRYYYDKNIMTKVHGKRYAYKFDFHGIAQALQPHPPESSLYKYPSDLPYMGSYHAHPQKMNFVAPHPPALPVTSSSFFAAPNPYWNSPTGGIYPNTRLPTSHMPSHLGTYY
How it was run: as §1

ELF1 = ELF1 (Homo sapiens, UniProt P32519 1-619); conditions: protein: recombinant; tags: N-terminal GST; dsDNA, one strand shown
How it was run: as §1

EHF = biological target: T5, EHF (Homo sapiens, UniProt Q9NZC4 1-300); conditions: protein: recombinant; tags: N-terminal GST; dsDNA, one strand shown
T5 sequence: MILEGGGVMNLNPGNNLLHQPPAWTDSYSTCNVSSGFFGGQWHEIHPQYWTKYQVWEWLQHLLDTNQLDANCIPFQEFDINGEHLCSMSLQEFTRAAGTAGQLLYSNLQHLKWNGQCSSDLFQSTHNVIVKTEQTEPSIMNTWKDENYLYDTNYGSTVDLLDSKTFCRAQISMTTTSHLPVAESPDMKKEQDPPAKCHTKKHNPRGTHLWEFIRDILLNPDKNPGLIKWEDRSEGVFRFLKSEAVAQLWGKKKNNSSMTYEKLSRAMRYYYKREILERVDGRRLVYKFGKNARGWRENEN
How it was run: as §1

SPI1 = SPI1 (Homo sapiens, UniProt P17947 1-270); conditions: protein: recombinant; tags: N-terminal GST; dsDNA, one strand shown
How it was run: as §1

SPIB = SPIB (Homo sapiens, UniProt Q01892 1-262); conditions: protein: recombinant; tags: N-terminal GST; dsDNA, one strand shown
How it was run: as §1

ELK3 = biological target: T6, ELK3 (Homo sapiens, UniProt P41970 1-407); conditions: protein: recombinant; tags: N-terminal GST; dsDNA, one strand shown
T6 sequence: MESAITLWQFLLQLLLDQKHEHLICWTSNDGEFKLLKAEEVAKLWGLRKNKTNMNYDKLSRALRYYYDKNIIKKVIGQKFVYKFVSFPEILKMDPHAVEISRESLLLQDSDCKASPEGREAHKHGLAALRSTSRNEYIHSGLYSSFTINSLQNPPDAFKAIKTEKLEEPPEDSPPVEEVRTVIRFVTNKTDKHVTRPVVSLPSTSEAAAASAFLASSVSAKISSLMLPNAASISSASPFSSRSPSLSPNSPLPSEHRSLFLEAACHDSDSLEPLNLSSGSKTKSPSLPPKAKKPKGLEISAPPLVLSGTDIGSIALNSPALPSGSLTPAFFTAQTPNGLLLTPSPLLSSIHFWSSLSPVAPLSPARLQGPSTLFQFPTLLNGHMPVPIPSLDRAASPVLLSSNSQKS
How it was run: as §1

FEV = biological target: T7, FEV (Homo sapiens, UniProt Q99581 1-238); conditions: protein: recombinant; tags: N-terminal GST; dsDNA, one strand shown
T7 sequence: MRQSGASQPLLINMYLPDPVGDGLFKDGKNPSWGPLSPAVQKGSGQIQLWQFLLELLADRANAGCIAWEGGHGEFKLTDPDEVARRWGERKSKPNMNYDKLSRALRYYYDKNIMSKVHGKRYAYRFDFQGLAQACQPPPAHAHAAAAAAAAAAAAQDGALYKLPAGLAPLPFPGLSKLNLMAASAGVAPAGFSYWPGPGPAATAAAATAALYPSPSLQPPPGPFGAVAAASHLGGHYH
How it was run: as §1

ETV5 = ETV5 (Homo sapiens, UniProt P41161 1-510); conditions: protein: recombinant; tags: N-terminal GST; dsDNA, one strand shown
How it was run: as §1

HSF1 = HSF1 (Homo sapiens, UniProt Q00613 1-529); conditions: protein: recombinant; tags: N-terminal GST; chain copies: 3; dsDNA, one strand shown
How it was run: as §1

SPIC = biological target: T8, SPIC (Homo sapiens, UniProt Q8N5J4 1-248); conditions: protein: recombinant; tags: N-terminal GST; dsDNA, one strand shown
T8 sequence: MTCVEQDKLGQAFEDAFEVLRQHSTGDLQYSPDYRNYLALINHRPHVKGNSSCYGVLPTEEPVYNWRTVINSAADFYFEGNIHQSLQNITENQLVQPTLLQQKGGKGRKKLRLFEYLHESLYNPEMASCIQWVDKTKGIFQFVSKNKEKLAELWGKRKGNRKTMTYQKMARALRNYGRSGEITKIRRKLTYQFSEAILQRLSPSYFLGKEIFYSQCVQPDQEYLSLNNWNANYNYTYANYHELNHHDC
How it was run: as §1

ELF4 = ELF4 (Homo sapiens, UniProt Q99607 1-663); conditions: protein: recombinant; tags: N-terminal GST; dsDNA, one strand shown
How it was run: as §1

ELK4 = biological target: T9, ELK4 (Homo sapiens, UniProt P28324-2 1-405); conditions: protein: recombinant; tags: N-terminal GST; dsDNA, one strand shown
T9 sequence: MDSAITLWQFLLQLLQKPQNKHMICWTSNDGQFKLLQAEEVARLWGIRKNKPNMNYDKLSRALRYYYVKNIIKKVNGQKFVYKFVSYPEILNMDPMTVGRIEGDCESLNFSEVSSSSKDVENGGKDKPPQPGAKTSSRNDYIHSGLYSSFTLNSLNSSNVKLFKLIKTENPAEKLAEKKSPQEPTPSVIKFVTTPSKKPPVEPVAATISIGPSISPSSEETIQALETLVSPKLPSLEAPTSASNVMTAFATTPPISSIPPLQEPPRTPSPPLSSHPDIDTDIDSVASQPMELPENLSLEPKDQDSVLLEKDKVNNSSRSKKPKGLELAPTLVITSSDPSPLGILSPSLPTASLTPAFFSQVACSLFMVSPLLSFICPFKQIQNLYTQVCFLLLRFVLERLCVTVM
How it was run: as §1

ETV2 = biological target: T10, ETV2 (Homo sapiens, UniProt O00321 1-342); conditions: protein: recombinant; tags: N-terminal GST; dsDNA, one strand shown
T10 sequence: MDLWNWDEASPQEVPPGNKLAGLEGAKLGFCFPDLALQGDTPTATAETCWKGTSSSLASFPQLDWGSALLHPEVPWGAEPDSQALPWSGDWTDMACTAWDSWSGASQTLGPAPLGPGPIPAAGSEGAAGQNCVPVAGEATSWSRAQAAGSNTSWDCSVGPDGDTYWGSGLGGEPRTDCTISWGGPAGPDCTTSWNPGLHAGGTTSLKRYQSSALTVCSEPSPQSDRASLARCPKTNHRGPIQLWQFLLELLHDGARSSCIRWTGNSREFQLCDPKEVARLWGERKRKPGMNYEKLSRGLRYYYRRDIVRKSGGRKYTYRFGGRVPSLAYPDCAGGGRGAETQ
How it was run: as §1

ELF3 = biological target: T11, ELF3 (Homo sapiens, UniProt P78545 1-371); conditions: protein: recombinant; tags: N-terminal GST; dsDNA, one strand shown
T11 sequence: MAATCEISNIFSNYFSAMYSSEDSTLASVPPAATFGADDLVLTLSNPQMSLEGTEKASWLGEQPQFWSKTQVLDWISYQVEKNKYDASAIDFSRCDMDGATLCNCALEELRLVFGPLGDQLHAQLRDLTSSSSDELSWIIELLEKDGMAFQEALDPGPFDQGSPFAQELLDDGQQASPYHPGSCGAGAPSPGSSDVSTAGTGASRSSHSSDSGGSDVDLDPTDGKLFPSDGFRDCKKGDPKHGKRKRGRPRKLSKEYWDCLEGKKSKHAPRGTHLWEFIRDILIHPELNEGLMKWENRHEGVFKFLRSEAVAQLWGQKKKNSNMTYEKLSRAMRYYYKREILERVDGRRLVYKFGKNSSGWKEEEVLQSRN
How it was run: as §1

CRX = CRX (Homo sapiens, UniProt O43186 1-299); conditions: protein: recombinant; tags: N-terminal GST; dsDNA, one strand shown
How it was run: as §1

ETV1 = ETV1 (Homo sapiens, UniProt P50549 1-477); conditions: protein: recombinant; tags: N-terminal GST; dsDNA, one strand shown
How it was run: as §1

Sequence of HSF1 (Q00613 whole entry): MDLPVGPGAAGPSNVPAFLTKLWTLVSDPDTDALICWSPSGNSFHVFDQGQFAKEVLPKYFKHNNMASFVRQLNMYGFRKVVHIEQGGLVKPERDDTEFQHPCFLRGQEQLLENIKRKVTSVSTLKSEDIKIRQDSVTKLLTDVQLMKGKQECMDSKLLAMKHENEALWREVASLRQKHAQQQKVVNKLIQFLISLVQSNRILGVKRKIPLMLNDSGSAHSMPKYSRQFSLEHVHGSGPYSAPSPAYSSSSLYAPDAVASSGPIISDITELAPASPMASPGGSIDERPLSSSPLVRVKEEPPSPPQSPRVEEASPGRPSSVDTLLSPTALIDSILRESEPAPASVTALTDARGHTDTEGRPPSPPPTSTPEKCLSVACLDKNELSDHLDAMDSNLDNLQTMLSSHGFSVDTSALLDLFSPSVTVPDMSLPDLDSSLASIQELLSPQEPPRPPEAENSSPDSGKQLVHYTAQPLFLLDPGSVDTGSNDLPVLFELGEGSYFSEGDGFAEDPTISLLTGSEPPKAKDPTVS
Sequence of SPIB (Q01892 whole entry): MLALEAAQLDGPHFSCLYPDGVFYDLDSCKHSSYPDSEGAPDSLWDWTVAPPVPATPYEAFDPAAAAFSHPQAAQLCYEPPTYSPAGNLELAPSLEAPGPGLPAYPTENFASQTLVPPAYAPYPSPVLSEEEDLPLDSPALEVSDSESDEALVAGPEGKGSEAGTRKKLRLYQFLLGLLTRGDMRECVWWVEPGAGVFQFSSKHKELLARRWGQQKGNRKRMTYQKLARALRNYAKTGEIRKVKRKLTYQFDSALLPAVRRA
Sequence of ETV5 (P41161 whole entry): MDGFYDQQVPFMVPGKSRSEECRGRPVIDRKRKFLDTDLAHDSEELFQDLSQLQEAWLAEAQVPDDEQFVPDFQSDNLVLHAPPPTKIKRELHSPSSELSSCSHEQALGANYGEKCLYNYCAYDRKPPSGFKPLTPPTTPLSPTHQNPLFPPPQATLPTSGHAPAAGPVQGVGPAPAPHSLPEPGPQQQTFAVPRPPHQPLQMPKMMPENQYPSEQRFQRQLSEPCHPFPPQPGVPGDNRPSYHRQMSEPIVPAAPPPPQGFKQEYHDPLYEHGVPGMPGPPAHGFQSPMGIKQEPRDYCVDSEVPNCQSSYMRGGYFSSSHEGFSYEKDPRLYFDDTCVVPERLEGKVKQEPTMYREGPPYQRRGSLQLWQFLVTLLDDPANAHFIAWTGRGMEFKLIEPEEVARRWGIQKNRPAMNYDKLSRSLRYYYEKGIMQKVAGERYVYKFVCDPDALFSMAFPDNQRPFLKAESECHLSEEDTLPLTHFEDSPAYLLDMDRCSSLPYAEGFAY
Sequence of ELF1 (P32519 whole entry): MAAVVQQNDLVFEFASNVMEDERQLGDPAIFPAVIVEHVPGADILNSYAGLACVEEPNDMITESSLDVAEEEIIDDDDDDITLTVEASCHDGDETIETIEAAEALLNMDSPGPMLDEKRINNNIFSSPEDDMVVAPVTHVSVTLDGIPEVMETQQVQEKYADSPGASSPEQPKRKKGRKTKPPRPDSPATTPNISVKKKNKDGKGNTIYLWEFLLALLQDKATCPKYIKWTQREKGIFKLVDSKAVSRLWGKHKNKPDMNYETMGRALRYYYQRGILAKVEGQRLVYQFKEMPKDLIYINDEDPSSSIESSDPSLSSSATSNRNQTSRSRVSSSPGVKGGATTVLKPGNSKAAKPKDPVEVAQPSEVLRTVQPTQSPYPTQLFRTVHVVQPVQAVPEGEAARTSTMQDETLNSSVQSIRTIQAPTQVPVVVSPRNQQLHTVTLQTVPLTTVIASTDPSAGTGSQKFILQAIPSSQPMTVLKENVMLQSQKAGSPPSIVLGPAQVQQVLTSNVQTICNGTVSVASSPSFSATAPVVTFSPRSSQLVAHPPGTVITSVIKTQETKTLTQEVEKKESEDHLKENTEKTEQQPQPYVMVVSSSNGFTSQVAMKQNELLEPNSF
Sequence of ELF4 (Q99607 whole entry): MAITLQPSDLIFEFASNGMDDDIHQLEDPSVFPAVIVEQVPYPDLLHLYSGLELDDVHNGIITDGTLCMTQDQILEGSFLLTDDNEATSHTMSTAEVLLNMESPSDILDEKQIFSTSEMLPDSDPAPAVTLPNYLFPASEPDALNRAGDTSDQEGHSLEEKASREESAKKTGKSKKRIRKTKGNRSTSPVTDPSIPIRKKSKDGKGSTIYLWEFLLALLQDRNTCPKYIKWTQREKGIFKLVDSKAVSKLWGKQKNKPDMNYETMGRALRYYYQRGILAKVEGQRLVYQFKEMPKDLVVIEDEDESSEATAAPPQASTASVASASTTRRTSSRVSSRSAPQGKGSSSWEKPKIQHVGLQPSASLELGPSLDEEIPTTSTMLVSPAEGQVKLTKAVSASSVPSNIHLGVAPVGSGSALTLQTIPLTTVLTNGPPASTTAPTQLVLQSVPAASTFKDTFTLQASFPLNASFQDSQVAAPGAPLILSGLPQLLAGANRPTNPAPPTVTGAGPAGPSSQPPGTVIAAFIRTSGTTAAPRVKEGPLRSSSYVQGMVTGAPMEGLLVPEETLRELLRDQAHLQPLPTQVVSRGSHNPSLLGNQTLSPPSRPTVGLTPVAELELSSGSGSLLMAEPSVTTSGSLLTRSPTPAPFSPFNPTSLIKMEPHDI
Sequence of CRX (O43186 whole entry): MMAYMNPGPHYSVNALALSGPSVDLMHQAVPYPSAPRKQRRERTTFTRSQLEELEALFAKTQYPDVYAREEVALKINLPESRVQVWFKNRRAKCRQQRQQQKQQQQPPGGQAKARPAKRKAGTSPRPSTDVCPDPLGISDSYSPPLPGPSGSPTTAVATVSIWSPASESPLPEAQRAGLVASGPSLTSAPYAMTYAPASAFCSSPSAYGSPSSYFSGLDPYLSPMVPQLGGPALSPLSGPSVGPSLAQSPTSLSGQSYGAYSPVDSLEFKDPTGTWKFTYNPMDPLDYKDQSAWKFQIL
Sequence of ETV1 (P50549 whole entry): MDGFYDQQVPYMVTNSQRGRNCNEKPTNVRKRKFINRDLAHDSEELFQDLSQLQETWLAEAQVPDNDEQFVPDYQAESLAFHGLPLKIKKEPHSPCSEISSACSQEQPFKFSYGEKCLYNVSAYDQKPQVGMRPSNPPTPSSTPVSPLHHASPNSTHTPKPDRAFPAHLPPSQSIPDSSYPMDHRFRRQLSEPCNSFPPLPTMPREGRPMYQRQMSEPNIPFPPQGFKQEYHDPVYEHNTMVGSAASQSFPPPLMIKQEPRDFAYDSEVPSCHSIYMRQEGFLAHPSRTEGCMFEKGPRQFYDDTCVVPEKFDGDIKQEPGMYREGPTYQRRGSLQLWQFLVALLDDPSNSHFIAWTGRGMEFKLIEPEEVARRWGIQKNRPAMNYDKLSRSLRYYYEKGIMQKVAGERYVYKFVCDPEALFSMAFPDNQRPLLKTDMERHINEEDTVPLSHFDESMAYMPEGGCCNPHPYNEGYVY

GGTCTT
binding signal (FLI1): 1.14 fold enrichment (6-mer frequency, TF over GST control) | binding signal (ELK1): 1.11 fold enrichment (6-mer frequency, TF over GST control) | binding signal (GABPA): 1.14 fold enrichment (6-mer frequency, TF over GST control) | binding signal (ERG): 1.09 fold enrichment (6-mer frequency, TF over GST control) | binding signal (ELF1): 1.19 fold enrichment (6-mer frequency, TF over GST control) | binding signal (EHF): 1.1 fold enrichment (6-mer frequency, TF over GST control) | binding signal (SPI1): 1.18 fold enrichment (6-mer frequency, TF over GST control) | binding signal (SPIB): 1.23 fold enrichment (6-mer frequency, TF over GST control) | binding signal (ELK3): 1.15 fold enrichment (6-mer frequency, TF over GST control) | binding signal (FEV): 1.07 fold enrichment (6-mer frequency, TF over GST control) | binding signal (ETV5): 1.14 fold enrichment (6-mer frequency, TF over GST control) | binding signal (HSF1): 1.05 fold enrichment (6-mer frequency, TF over GST control) | binding signal (SPIC): 1.02 fold enrichment (6-mer frequency, TF over GST control) | binding signal (ELF4): 1.15 fold enrichment (6-mer frequency, TF over GST control) | binding signal (ELK4): 1.11 fold enrichment (6-mer frequency, TF over GST control) | binding signal (ETV2): 1.08 fold enrichment (6-mer frequency, TF over GST control) | binding signal (ELF3): 1.04 fold enrichment (6-mer frequency, TF over GST control) | binding signal (CRX): 1.15 fold enrichment (6-mer frequency, TF over GST control) | binding signal (ETV1): 1.11 fold enrichment (6-mer frequency, TF over GST control)
